Assay results reported in PubChem BioAssay (NCI).
The panel holds about 83,000 compounds, 20% with a hit somewhere; the sample as a whole holds those more often.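 Each cell line was grown in a 96-well plate and treated with one concentration of compound for 48 hours. Values below 10 were considered active.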 The source made the active and inactive calls.

These molecules were tested on KM12 colon (assay: NCI-60 one-dose screen, 48 h (100 = growth as untreated, 0 = no growth, -100 = all killed)). Conditions: 10 µM unless noted.

Structure (SMILES) | growth
O=C(Nc1cnc(Nc2ccc(N3CCOCC3)nc2)nc1Oc1ccc(C(F)(F)F)cc1)c1ccncc1 | 91% (inactive)
O=C(N/N=C\c1cccc([N+](=O)[O-])c1)N/N=C/c1cccc([N+](=O)[O-])c1 | 107% (inactive)
Oc1ccc(/C=C/c2ccc(O)cc2)cc1 | 45.5% (inactive)
CCNC(=O)Oc1ccc(/C(=C(/CC)Cc2ccccc2)c2ccc(OCCN3CCCC3)cc2)cc1 | 98% (inactive)
NNCCc1ccc(NC(=O)CCCc2ccc(C(=O)Nc3ccccc3N)cc2)cc1 | 81.5% (inactive)
COC(=O)CCC/C=C\C[C@H]1C=CC(=O)/C1=C/C[C@@H](O)C/C=C\CC(F)(F)F | -31.7% (active)
CCCCC#Cc1c(I)n(C)c(=O)[nH]c1=O | 108% (inactive)
N#CC1CCc2c(c(-c3ccc4nc(N)sc4c3)nc3ccc4[nH]ncc4c23)C1 (centres undefined) | 24.4% (inactive)
O=C(Cc1ccc(/C=C/C(=O)c2ncc[nH]2)cc1)Nc1cc(C(F)(F)F)cc(C(F)(F)F)c1 | 38.5% (inactive)
O=c1nc(-c2ccccc2)c2cc(-c3ccc(C(F)(F)F)nc3)ccc2[nH]1 | 91.1% (inactive)
CO[C@H]1CC(=O)n2c3ccccc3c3c4c(c5c6ccccc6n1c5c32)C(=O)NC4=O | 29.9% (inactive)
COc1cc(C2C(C(=O)OCc3ccccc3)=C(C)NC(C)=C2C(=O)OCc2ccccc2)cc(OC)c1OC | 19.4% (inactive)
Cc1cc2c(cc1C)N(C(=O)CCl)CC(=O)N2 | 60.2% (inactive)
Cc1ccc(S(=O)(=O)Oc2ccc3sc4cccc(NCCN(C)C)c4c(=O)c3c2)cc1 | -85% (active)
COc1ccc2c(c1)/C(=N/c1n[nH]c(=S)s1)C(=O)N2 | 89% (inactive)
O=C(Cc1ccc(NC(=O)c2cccc(Cl)c2)cc1)NCc1ccccc1 | 24.8% (inactive)
COc1ccc(-c2n[nH]c(=O)c3nc(NC(=S)Nc4ccc(Oc5ccccc5)cc4)sc23)cc1 | 93.8% (inactive)
C=CCn1c(SCC(=O)Nc2ccc(/C(C)=N/O)cc2)nnc1-c1cc(-c2ccc(S(N)(=O)=O)cc2)nc2ccccc12 | 86.5% (inactive)
C=C1CC[C@@H]2C(C)(C)[C@@H](O)CC[C@@]2(C)[C@@H]1COc1ccc2ccc(=O)oc2c1 | 70% (inactive)
O=C(O)COc1ccc(Cl)c(Cl)c1 | 110% (inactive)

Structure (SMILES) | growth
O=C1Nc2ccccc2C1(c1c[nH]c2ccccc12)c1c[nH]c2ccccc12 | 11.9% (inactive)
COc1cc(Cl)c(C)cc1NC(=O)c1cc2ccccc2cc1O | 9.32% (active)
C/C(=N\O)[C@@H]1CC[C@]2(CO)CC[C@]3(C)[C@H](CC[C@@H]4[C@@]5(C)CCCNC(C)(C)[C@@H]5CC[C@]43C)[C@@H]12 | 83.6% (inactive)
Cc1cccc(N2CCC(=O)NC2=S)c1 | 107% (inactive)
Nn1c(=O)c(=O)[nH]c2c(cnn2-c2ccccc2)c1=O | 107% (inactive)
O=C(Cn1nnc2ccccc21)N/N=C/c1c[nH]c2ccccc12 | 22.6% (inactive)
O=C(O)/C=C/C(=O)Nc1cccc(Cn2nnc3cc(Cl)c(Cl)cc32)c1 | 109% (inactive)
CN1CCN(Cc2ccc(NC(=O)c3cncc(C#Cc4cnc(N)c5ccc(F)cc45)c3)cc2C(F)(F)F)CC1 | 7.82% (active)
Cc1ccc2c(-c3nnc(N)s3)cc(=O)oc2c1C | 105% (inactive)
CCOc1ccc(-n2nc(C(=O)NCc3ccccc3OC)nc2-c2cc(OC)c(OC)c(OC)c2)cc1 | 33.8% (inactive)
CC1=C(CCC(C)NCc2ccc(OCCCN3CCCCC3)cc2)C(C)(C)CCC1 (centres undefined) | -80% (active)
Cc1nc2ccccc2c(/C=C/c2ccccc2)c1C(=O)/C=C/c1ccccc1 | 11.6% (inactive)
CCN(CC)CCN1C(=O)c2c(c(C)c3c(oc4ccc(O)cc43)c2C)C1=O | 32.3% (inactive)
COc1ccc(Cn2cc(C(=O)N=Nc3c(O)[nH]c4c(C)cccc34)nn2)cc1 | 95.6% (inactive)
FC(F)(F)Oc1cccc(-c2cnc3ccc(-c4ccncc4)nn23)c1 | 8.63% (active)
Cc1c2cccnc2c(C)c2c1c1cc(CO)ccc1n2C | 31.1% (inactive)
CNCc1cccc2c1OCCOCCOCCNS(=O)(=O)c1ccc(cc1)-c1cnc(N)c(n1)C(=O)N2 | 20.2% (inactive)
CNC(C)[C@H]1CCC2C3CC=C4C(=O)[C@@H](NC(=O)C=C(C)C)CC[C@]4(C)C3CC[C@@]21C (some centres undefined) | 10.1% (inactive)
C=C1C(=O)O[C@H]2[C@H]1CC/C(COC(=O)/C=C\C(=O)NCc1ccc(Cn3c(=O)sn(CCCCC)c3=O)cc1)=C\CC[C@@]1(C)O[C@@H]21 | 98.8% (inactive)
